Screening data as filed in PubChem.
Rows were chosen to be rich in hits. Some 5.4% of all compounds tested hit in one or more screens of this group.
Six1-Eya2 inh = Six1/Eya2 interaction inhibition. Q15475+O00167. activity change, % (no concentration beside the values). AID 651725. 360,000 tested, 0.56% active. AlphaScreen GST-Six1/His-Eya2 binding, biochemical; active compounds read low; in the data active = activity change below about -65%; inconclusive = mostly about -30% to -63%; also: % is scaled to controls: 0 for no effect and ±100 for the full control effect
Target sequence (O00167 whole entry, looked up): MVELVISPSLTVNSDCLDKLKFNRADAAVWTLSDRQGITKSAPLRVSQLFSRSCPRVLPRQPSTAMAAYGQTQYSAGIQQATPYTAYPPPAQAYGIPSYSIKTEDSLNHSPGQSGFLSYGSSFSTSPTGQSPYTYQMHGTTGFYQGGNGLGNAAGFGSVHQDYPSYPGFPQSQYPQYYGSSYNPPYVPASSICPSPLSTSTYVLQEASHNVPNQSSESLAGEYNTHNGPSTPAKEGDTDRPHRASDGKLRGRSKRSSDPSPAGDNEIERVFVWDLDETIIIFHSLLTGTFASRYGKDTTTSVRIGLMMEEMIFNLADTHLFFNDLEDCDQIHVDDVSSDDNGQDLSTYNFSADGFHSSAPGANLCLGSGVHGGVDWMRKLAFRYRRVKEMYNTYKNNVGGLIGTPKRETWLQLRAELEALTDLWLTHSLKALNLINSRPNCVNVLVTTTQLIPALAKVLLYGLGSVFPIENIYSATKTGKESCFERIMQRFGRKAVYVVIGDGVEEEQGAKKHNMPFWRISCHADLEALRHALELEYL
Target sequence (Q15475 whole entry, looked up): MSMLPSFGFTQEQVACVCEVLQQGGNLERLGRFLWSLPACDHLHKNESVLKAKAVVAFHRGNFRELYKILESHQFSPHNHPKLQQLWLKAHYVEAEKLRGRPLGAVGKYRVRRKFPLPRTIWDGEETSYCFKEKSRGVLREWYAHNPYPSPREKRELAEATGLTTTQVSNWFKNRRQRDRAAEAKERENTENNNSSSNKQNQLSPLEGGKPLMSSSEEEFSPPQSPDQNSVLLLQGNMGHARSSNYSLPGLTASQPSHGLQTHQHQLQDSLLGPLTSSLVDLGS
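Compounds are tested against tagged Six1 and Eya2 proteins bridged by glutathione donor and nickel acceptor beads; after a one-hour incubation at 37 °C without light, AlphaScreen emission is recorded.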
CtBP-E1A blk = inhibitors of CtBP/E1A interaction; AlphaScreen GST-E1A/His-CtBP binding, 1536-well; active compounds read low; activity change, % (test concentration not listed); 340,000 tested, 0.49% active; AID 651724; in the data active = activity change below about -65%; inconclusive = mostly about -30% to -63%; also: % is scaled to controls: 0 for no effect and ±100 for the full control effect
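AlphaScreen with 125 nM GST-E1A and 125 nM His-CtBP (5X stocks) in Tris pH 8.0, 300 mM NaCl, BSA, Tween 20, TCEP. Compounds preincubated 2 h at 37 deg C, then glutathione donor/nickel acceptor beads added for 1 h at 37 deg C in dark.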
p53 reactivator = re-activators of mutant p53; H1299 p53-A138V BP100-luciferase reporter, luminescence, 24 h; Potency, µM (doses to about 92.2 µM), for the others: top-dose activity change, positive = activation, most hits filed as activators; 320,000 tested, 0.063% active; AID 504706; also: potency is read from the fitted curve at half-maximal effect; % of control where 0% means no effect; nearly all actives have a fitted effect of over 45% in size
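p53-null H1299 cells stably carrying temperature-sensitive p53-A138V and a BP100-luciferase reporter were pinned with compounds (4-point, 1:5 series) and held 24 hrs at 37 deg C. Luminescence was read 10 min after detection reagent.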
VP16 counter = counter-screen for ROR gamma inhibitors: Gal4-VP16 reporter | Drosophila S2 Gal4-VP16 UAS-luciferase, luminescence, 20 h | Potency, µM (titrated, usually from 53.6 µM), without a hit: top-dose activity, negative = inhibition, usual class: inhibitors | 310,000 tested, 3.5% active;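 also: Gal4-VP16 expression switched on by copper sulfate through the metallothionein promoter; potency is read from the fitted curve at half-maximal effect; % is scaled to controls: 0 for no effect and ±100 for the full control effect; nearly all actives have a fitted effect of over 50% in size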
RORgamma inh = inhibitors of mouse ROR gamma transcriptional activity; P51450; Drosophila S2 Gal4-RORgamma UAS-luciferase reporter, 20 h; Potency, µM (top dose mostly 53.6 µM), for inactives: top-dose activity change, negative = inhibition, most hits filed as inhibitors; 310,000 tested, 5.4% active; also: potency is read from the fitted curve at half-maximal effect; % is scaled to controls: 0 for no effect and ±100 for the full control effect; nearly all actives have a fitted effect of over 60% in size
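A Gal4/UAS one-hybrid system in insect cells: metallothionein-promoter Gal4–ROR gamma fusion plus Photinus luciferase reporter. Copper sulfate 700 uM final, 20 hr ambient incubation, luminescent detection after 10 min with reagent.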
* hit, by the source's call; ? = inconclusive; nt = no result given; [ ] = dose if it differs, or a comment. Unless noted, calls follow the shape of the dose curve; as a rule, active = well fitted curve in the direction sought with a large enough effect; inconclusive = small, poorly fitted or top-dose-only effect, or another doubt; inactive = no such curve, though single readings can be large; an effect the other way counts as inactive or inconclusive.

SMILES | Six1-Eya2 inh | CtBP-E1A blk | p53 reactivator | VP16 counter | RORgamma inh
O=C(NC(=S)Nc1ccccc1O)c1cccnc1 | 5 | 1 | 14% | ? | 11µM*
CCOC(=O)c1c(C)[nH]c(C)c1C(=O)COC(=O)[C@@H](NC(=O)c1ccccc1OCC)C(C)C | -11 | -17 | -4% | -3% | 13%
CC1(C)C=C(c2ccc(O)cc2)CC(C)(C)N1 | 3 | 7 | -4% | -2% | -22%
N#Cc1ncc(-c2ccc3c(c2)OCCOCCOCCOCCO3)nc1C#N | 4 | -4 | 26% | ? | 13µM*
Cc1ccsc1C(=O)N1CCC1(C)C(=O)NCCC#N (stereo not drawn) | -1 | 5 | nt | nt | nt
O=C(COC(=O)Cn1[nH]c(=O)c2ccccc2c1=O)NNC(=O)c1ccccc1 | 1 | 0 | -7% | nt | nt
Cc1ccccc1C(=O)N1CCC(C(=O)Nc2ccc(S(=O)(=O)N3C(C)CCCC3C)cc2)CC1 (stereo not drawn) | -4 | -3 | nt | nt | nt
CS(=O)(=O)c1ccc2nc(NC(=O)C3CC3)sc2c1 | -5 | nt | nt | nt | nt
CC(C)c1ccc(C(=O)NC(=S)NCc2cccnc2)cc1 | -2 | 3 | 3% | ? | 2.8µM*
O=C(c1cccc(C(F)(F)F)c1)N1CCN(CCc2ccccc2)CC1 | -7 | 1 | -5% | -4% | -22%
COC(=O)C1(C)C=CC2(CCCCC2)N1C(=O)c1ccccc1 (stereo not drawn) | nt | nt | nt | -4% | 10µM*
Cc1ccc2cc(C)c(SCC(=O)Nc3cc(C)on3)nc2c1 | 4 | 0 | 0% | 3% | -18%
O=c1c2cccnc2[nH]c(=S)n1CCCN1CCN(c2ccccc2F)CC1 | 10 | -1 | -4% | -8% | 2.2µM*
COC(=O)c1cccc(-n2nnnc2SCC(=O)Nc2nc3c(s2)CCCC3)c1 | 0 | 2 | -9% | 2% | -42%
CCCCOc1ccc(C(=O)CCN2CCCCC2)cc1 | 1 | 0 | -10% | 14µM* | ?
COc1cccc2sc(NN)nc12 | -20 | -2 | 1% | 22µM* | 13µM*
CCc1ccc(OCC(=O)O/N=C(\N)c2ccccn2)cc1 | 1 | nt | 15% | -3% | -1%
COc1cc([N+](=O)[O-])cc(/C=N/NC(=O)c2ccc(C)nc2)c1O | -88* | -95* | 18% | 0.63µM* | 0.89µM*
C/C(=N\NC(=S)NCCc1ccccc1)c1ccc(C#N)cc1 | 0 | 2 | 5% | 8.9µM* | 4µM*
Cc1ccc(N2CCN(c3ccc(NC(=O)CCC(=O)O)cc3)CC2)cc1 | 1 | 0 | 6% | -17% | -1%
CCOC(=O)c1nc(Nc2ccc(C(=O)O)cc2)c2ccccc2n1 | ? | ? | 8% | -1% | -16%
O=C(Nc1nc2cc3c(cc2s1)OCO3)c1ccco1 | -14 | -6 | 0% | ? | ?
CCc1nnc(NC(=O)c2cc(Cl)ccn2)s1 | -77* | -93* | ? | 7.1µM* | 4.5µM*
O=C(Cc1cccs1)NCc1cccs1 | 4 | 11 | -1% | 6% | 12%
O=C(O)CNC(=O)c1ccc(N2CCOCC2)cc1[N+](=O)[O-] | -3 | -9 | -3% | 6% | -6%
SMILES | Six1-Eya2 inh | CtBP-E1A blk | p53 reactivator | VP16 counter | RORgamma inh
Cc1oc(-c2nc3ccccc3n2C)cc1C(=O)c1ccccc1 | -13 | -10 | 10µM* | ? | 11µM*
Cc1cccc(/C=N/NC(=O)c2cc(C)nc3ccccc23)n1 | 0 | nt | -3% | ? | 11µM*
C/C(=N\NC(=O)c1cccc(C)c1O)c1ccc(NC(=O)Cc2ccccc2)cc1 | -9 | 2 | 19% | ? | 11µM*
CO[C@@H]1COC(=O)[C@H]2CCCN2C(=O)[C@@H](C)COC(=O)CCC[C@H]1C | nt | nt | nt | -9%[10 µM] | 5%[10 µM]
CC(C)C1NC(=S)N(C2CCCCC2)C1=O (stereo not drawn) | 8 | 1 | 19% | ? | 6.3µM*
Cc1ccc(S(=O)(=O)N2CCN(C(=O)CSc3n[nH]c(N)n3)CC2)c(C)c1 | -1 | 0 | 7% | nt | nt
O=c1[nH]c(=O)n(C2CC(O)C(CO)O2)cc1F (stereo not drawn) | nt | nt | nt | -16% | -24%
C=CCn1c(O)c(N=Nc2ccccc2C)c2ccccc21 | 6 | 7 | 14% | 0% | -14%
COc1cc2[nH]c(=S)nc(NC3CCCCCC3)c2cc1OC | -71* | -67* | -1% | 5% | ?
